Source: PubChem BioAssay (NCI)
Compounds without any hit were thinned out: in the full panel of roughly 83,000, 20% have a hit.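 A percent growth of 40 corresponds to 60% growth inhibition; 0 means no net growth; -100 means all cells died. Active threshold: below 10.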 The source made the active and inactive calls.

system: OVCAR-4 ovarian; assay: NCI-60 one-dose screen, 48 h (100 = growth as untreated, 0 = no growth, -100 = all killed); settings: 10 µM unless noted

SMILES	growth
O=c1c2cc(Br)cc(Br)c2nc(-c2ccc(Cl)cc2)n1/N=C\c1ccccc1F	-9.05% (active)
O=C(O)CSc1ccc(NCc2oc(CO)cc(=O)c2O)cc1	103% (inactive)
O=C(c1ccccc1)C1OC1C(=O)c1ccccc1 (configuration not stated)	60.1% (inactive)
CS(=O)(=O)c1ccc(C(=O)Nc2ccc(Cl)c(-c3ccccn3)c2)c(Cl)c1	26.8% (inactive)
COc1ccccc1/C=N\Nc1ccc([N+](=O)[O-])cn1	115% (inactive)
CCN1C(=O)N(CC)C2C1N=C(SC)N2/N=C/C=C/c1ccccc1OC (configuration not stated)	50.5% (inactive)
O=C(c1ccccc1)C(CCc1ccccn1)CCc1ccccn1	111% (inactive)
C=C[C@H]1CCC/C=C/[C@@H]2C[C@H](O)C[C@H]2[C@H](O)/C=C/C(=O)O1	8% (active)
CCN1C(=O)N(CC)C2C1NC(=O)N2/N=C/C=C/c1ccccc1 (configuration not stated)	64.4% (inactive)
O=[N+]([O-])c1ccc(N/N=C/c2ccccc2O)nc1	39.3% (inactive)
C#CCNc1nc(NCCNC(=O)CCl)nc(N(C)CCCCc2ccccc2)n1	96.6% (inactive)
O=S1(=O)NCCCN1CCNc1nccc(-c2c(-c3cccc(O)c3)nc3sccn23)n1	85.4% (inactive)
OC(CCCCCCCCC(O)CN1CCc2ccccc2C1)CN1CCc2ccccc2C1 (configuration not stated)	96.2% (inactive)
CCCCCCCCCCCCNC(=O)N[C@H](C(=O)N[C@H]1/C=C/CCNC(=O)/C=C/[C@H](C)NC1=O)C(C)C	3.35% (active)
COc1ccccc1-[n+]1cc(-c2ccc(-c3ccccc3)cc2)n2c1CCCCC2	20.2% (inactive)
O=C(CCl)N1c2ccccc2Oc2ccc3ccccc3c21	20.7% (inactive)
C=C(c1ccc(C(=O)NCCCn2ccnc2)cc1)c1cc2c(cc1C)C(C)(C)CCC2(C)C	37% (inactive)
COc1cc(CN2CCC(N3CCCC3=O)c3ccccc32)cc(OC)c1OC (configuration not stated)	41.3% (inactive)
CC(=O)Nc1ccc(/C=N/N2CCCCCC2)cc1	99.1% (inactive)
CCCCc1nc(Cl)c(C2CC(c3ccc(S(N)(=O)=O)cc3)=NN2c2cc(Cl)cc(Cl)c2)[nH]1 (configuration not stated)	51.4% (inactive)

SMILES	growth
O=C1NN(C(=O)c2ccccc2)C(c2ccc(Cl)c(Cl)c2)=C/C1=C\c1ccccc1[N+](=O)[O-]	12.2% [6.75 µM] (inactive)
O=C(NNC(=O)c1cccc(Cl)c1)c1ccccc1	103% (inactive)
Cc1c(C(N)=O)sc2ncn(CC(=O)NN=C3CCCCC3)c(=O)c12	110% (inactive)
Clc1cc(Cl)cc(-c2cnc3nonc3n2)c1	85.5% (inactive)
CCOC(=O)Cn1c(-c2nonc2NC(=O)c2ccccc2F)nc2ccccc21	90.8% (inactive)
COc1ccc(C(=O)O)cc1.[Ag]	117% (inactive)
COc1cccc(C2C(C#N)=C(N)Oc3cc4c(cc32)OCO4)c1 (configuration not stated)	40.5% (inactive)
C=CCOC(=O)C1=C(C)NC2=C(C(=O)CCC2)C1c1ccc(F)cc1 (configuration not stated)	98.7% (inactive)
COc1cc(CN(c2ccc(C)cc2)C2OC(=O)c3ccccc32)cc(OC)c1OC (configuration not stated)	65.9% (inactive)
CN1C(=O)C(C(=O)/C=C/c2ccccc2C(=O)O)C(=O)N(C)C1=O	109% (inactive)
CC1(C)OC2OC3C(CN)OC(c4ccccc4)OC3C2O1 (configuration not stated)	111% (inactive)
O=S(=O)(Cc1ccc(Cl)cc1Cl)c1ccc(Cl)cc1	69.5% (inactive)
COC(=O)OC1C(O[C@H]2C[C@H]3[C@@H]4CC=C5C[C@@H](O)CC[C@]5(C)[C@H]4CC[C@]3(C)[C@H]2[C@H](C)C(=O)CCC(C)C)OCC(O)C1OC1OCC(O)C(O)C1OC(=O)c1ccc(OC)cc1 (some centres not stated)	57.1% (inactive)
CC(C)c1ccc2c(c1)CCC1C2CCCC1(C)NCc1ccccc1 (configuration not stated)	67.7% (inactive)
CC(=O)C1CCC2C3CC(C)=C4CC(O)CCC4(C)C3CCC12C (configuration not stated)	93.4% (inactive)
CC(CN1CCN(CC(C)Nc2ccnc3cc(Cl)ccc23)CC1)Nc1ccnc2cc(Cl)ccc12 (configuration not stated)	3.26% (active)
C=CCOC(=O)C1=C(C)NC2=C(C(=O)CC(C)(C)C2)C1c1ccc(OC)cc1 (configuration not stated)	110% (inactive)
CCCCCCCC/C=C/CCCCCCCC1=NC(C)(C)CN1c1ccccc1	80.2% (inactive)
COc1ccc2c(c1)N(Cc1ccc(Cl)cc1)CCC2N1CCCC1=O (configuration not stated)	34% (inactive)

system: SK-OV-3 ovarian; assay: as above; settings: 10 µM unless noted

SMILES	growth
O=c1c2cc(Br)cc(Br)c2nc(-c2ccc(Cl)cc2)n1/N=C\c1ccccc1F	49.6% (inactive)
O=C(O)CSc1ccc(NCc2oc(CO)cc(=O)c2O)cc1	98.7% (inactive)
O=C(c1ccccc1)C1OC1C(=O)c1ccccc1 (configuration not stated)	54.3% (inactive)
CS(=O)(=O)c1ccc(C(=O)Nc2ccc(Cl)c(-c3ccccn3)c2)c(Cl)c1	19.2% (inactive)
COc1ccccc1/C=N\Nc1ccc([N+](=O)[O-])cn1	108% (inactive)
CCN1C(=O)N(CC)C2C1N=C(SC)N2/N=C/C=C/c1ccccc1OC (configuration not stated)	18.9% (inactive)
O=C(c1ccccc1)C(CCc1ccccn1)CCc1ccccn1	95.8% (inactive)
C=C[C@H]1CCC/C=C/[C@@H]2C[C@H](O)C[C@H]2[C@H](O)/C=C/C(=O)O1	26.3% (inactive)
CCN1C(=O)N(CC)C2C1NC(=O)N2/N=C/C=C/c1ccccc1 (configuration not stated)	36.7% (inactive)
C#CCNc1nc(NCCNC(=O)CCl)nc(N(C)CCCCc2ccccc2)n1	101% (inactive)
OC(CCCCCCCCC(O)CN1CCc2ccccc2C1)CN1CCc2ccccc2C1 (configuration not stated)	105% (inactive)
CCCCCCCCCCCCNC(=O)N[C@H](C(=O)N[C@H]1/C=C/CCNC(=O)/C=C/[C@H](C)NC1=O)C(C)C	-42.6% (active)
COc1ccccc1-[n+]1cc(-c2ccc(-c3ccccc3)cc2)n2c1CCCCC2	-18.1% (active)
O=C(CCl)N1c2ccccc2Oc2ccc3ccccc3c21	30.7% (inactive)
C=C(c1ccc(C(=O)NCCCn2ccnc2)cc1)c1cc2c(cc1C)C(C)(C)CCC2(C)C	4.17% (active)
COc1cc(CN2CCC(N3CCCC3=O)c3ccccc32)cc(OC)c1OC (configuration not stated)	100% (inactive)
CC(=O)Nc1ccc(/C=N/N2CCCCCC2)cc1	99.9% (inactive)

SMILES	growth
CCCCc1nc(Cl)c(C2CC(c3ccc(S(N)(=O)=O)cc3)=NN2c2cc(Cl)cc(Cl)c2)[nH]1 (configuration not stated)	69.6% (inactive)
O=C1NN(C(=O)c2ccccc2)C(c2ccc(Cl)c(Cl)c2)=C/C1=C\c1ccccc1[N+](=O)[O-]	37.1% [6.75 µM] (inactive)
O=C(NNC(=O)c1cccc(Cl)c1)c1ccccc1	114% (inactive)
Cc1c(C(N)=O)sc2ncn(CC(=O)NN=C3CCCCC3)c(=O)c12	110% (inactive)
Clc1cc(Cl)cc(-c2cnc3nonc3n2)c1	96.4% (inactive)
CCOC(=O)Cn1c(-c2nonc2NC(=O)c2ccccc2F)nc2ccccc21	75% (inactive)
COc1ccc(C(=O)O)cc1.[Ag]	114% (inactive)
COc1cccc(C2C(C#N)=C(N)Oc3cc4c(cc32)OCO4)c1 (configuration not stated)	0.748% (active)
CN1C(=O)C(C(=O)/C=C/c2ccccc2C(=O)O)C(=O)N(C)C1=O	88.8% (inactive)
CC1(C)OC2OC3C(CN)OC(c4ccccc4)OC3C2O1 (configuration not stated)	104% (inactive)
O=S(=O)(Cc1ccc(Cl)cc1Cl)c1ccc(Cl)cc1	9.24% (active)
CC(C)c1ccc2c(c1)CCC1C2CCCC1(C)NCc1ccccc1 (configuration not stated)	86.4% (inactive)
CC(=O)C1CCC2C3CC(C)=C4CC(O)CCC4(C)C3CCC12C (configuration not stated)	112% (inactive)
CC(CN1CCN(CC(C)Nc2ccnc3cc(Cl)ccc23)CC1)Nc1ccnc2cc(Cl)ccc12 (configuration not stated)	97.2% (inactive)
CCCCCCCC/C=C/CCCCCCCC1=NC(C)(C)CN1c1ccccc1	99.1% (inactive)
COc1ccc2c(c1)N(Cc1ccc(Cl)cc1)CCC2N1CCCC1=O (configuration not stated)	43.4% (inactive)
